# Hits are enriched below; roughly 10% of the tested compounds scored in any of these assays.
# G9a block = qHTS Assay for Inhibitors of Histone Lysine Methyltransferase G9a | Histone-lysine N-methyltransferase EHMT2 (Homo sapiens), Q96KQ7 | G9a H3K9 monomethylation, AlphaScreen, 2 h | Potency, µM (titrated, usually from 102 µM), for inactives: at the highest dose activity, negative = inhibition, most hits filed as inhibitors | 350,000 compounds, 8.8% hits; note: % is set by controls: 0 for no effect and ±100 for the full control effect; nearly all actives have a fitted effect of over 75% in size
#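 AlphaScreen detection with an anti-monomethyl H3K9 antibody quantified product after a 2 h room-temperature reaction containing 500 nM biotinylated H3K9 peptide, 20 µM SAM and 20 nM enzyme, which had been preincubated 15 min with compound.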
# HP1b binding inh = HTS for Inhibitors of HP1-beta Chromodomain Interactions with Methylated Histone Tails; Chromobox protein homolog 1 (Homo sapiens), P83916; AlphaScreen HP1-beta / biotin-H3K9me3 peptide binding; Potency, µM (series often up to 114 µM), inactives show at the highest dose activity change, negative = inhibition, most hits filed as inhibitors; 390,000 compounds, 0.56% hits; AID 540317, 2011; note: nearly all actives have a fitted effect of over 70% in size
#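 Compound inhibition of the preformed complex between 50 nM HP1-beta and 50 nM biotinylated H3K9me3 peptide was read by AlphaScreen. Buffer was PBS pH 7.4 with 0.01% Tween-20. Incubations ran 30 min at room temperature, with 10 ug/mL donor/acceptor beads.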
# L3MBTL1 inh = qHTS Assay for the Inhibitors of L3MBTL1 | Lethal(3)malignant brain tumor-like protein 1 (Homo sapiens), Q9Y468 | AlphaScreen L3MBTL1–H3K9me1 peptide binding | Potency, µM (series often up to 57.1 µM), without a hit: at the top dose activity, negative = inhibition, actives largely listed as inhibitors | 230,000 compounds, 0.66% hits; note: % is set by controls: 0 for no effect and ±100 for the full control effect; nearly all actives have a fitted effect of over 60% in size
#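 First, the protein-peptide complex forms for 30 min at room temperature (L3MBTL1 50 nM, biotinylated H3K9me1 peptide 75 nM). Next, compounds are pin-transferred and incubated 30 min. Finally, AlphaScreen beads are added and read after 30 min.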
# BAZ2B inh = qHTS Assay for Inhibitors of BAZ2B; Bromodomain adjacent to zinc finger domain protein 2B (Homo sapiens), Q9UIF8; AlphaScreen BAZ2B-H3K14Ac peptide displacement; 360,000 compounds, 4.4% hits; Potency, µM (titrated, usually from 114 µM), for the others: top-dose activity change, negative = inhibition, usual class: inhibitors; note: % is set by controls: 0 for no effect and ±100 for the full control effect; nearly all actives have a fitted effect of over 60% in size
#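 BAZ2B (50 nM) with biotin-H3(5-23)K14Ac peptide (50 nM) in PBS pH 7.4, 0.01% Tween-20, preformed 30 min, then compound 30 min at room temperature; top concentration 110uM. AlphaScreen streptavidin donor/nickel chelate acceptor beads (10 ug/mL final), 20 min dark, signal read.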
# GLS inh = qHTS for Inhibitors of Glutaminase (GLS) | Glutaminase kidney isoform, mitochondrial (Homo sapiens), O94925 | 410,000 compounds, 0.21% hits | Potency, µM (series often up to 45.5 µM), for inactives: top-dose activity change, negative = inhibition, usual class: inhibitors | GLS enzymatic activity, qHTS titration | AID 624170, 2012; note: % is set by controls: 0 for no effect and ±100 for the full control effect
#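 hKGA in 45 mM KH2PO4 (pH 8.2), 0.02% Tween-20 with compound, then 1mM L-Glutamine (stock as added) plus glutamate oxidase/HRP/Amplex red coupling mix. Fluorescence read initially and after 30 min at RT; signal change reflects glutamate formation.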
# JMJD2A Tudor inh = qHTS Assay for Inhibitors of JMJD2A-Tudor Domain | Lysine-specific demethylase 4A (Homo sapiens), O75164 | AlphaScreen JMJD2A-Tudor / H3K4me3 peptide binding | Potency, µM (highest dose often 114 µM), for the others: top-dose activity change, negative = inhibition, usual class: inhibitors | 390,000 compounds, 4.4% hits | AID 504339, 2011; note: % is set by controls: 0 for no effect and ±100 for the full control effect; nearly all actives have a fitted effect of over 50% in size
# Target sequence (O75164 whole entry, looked up, the tested form may be a part): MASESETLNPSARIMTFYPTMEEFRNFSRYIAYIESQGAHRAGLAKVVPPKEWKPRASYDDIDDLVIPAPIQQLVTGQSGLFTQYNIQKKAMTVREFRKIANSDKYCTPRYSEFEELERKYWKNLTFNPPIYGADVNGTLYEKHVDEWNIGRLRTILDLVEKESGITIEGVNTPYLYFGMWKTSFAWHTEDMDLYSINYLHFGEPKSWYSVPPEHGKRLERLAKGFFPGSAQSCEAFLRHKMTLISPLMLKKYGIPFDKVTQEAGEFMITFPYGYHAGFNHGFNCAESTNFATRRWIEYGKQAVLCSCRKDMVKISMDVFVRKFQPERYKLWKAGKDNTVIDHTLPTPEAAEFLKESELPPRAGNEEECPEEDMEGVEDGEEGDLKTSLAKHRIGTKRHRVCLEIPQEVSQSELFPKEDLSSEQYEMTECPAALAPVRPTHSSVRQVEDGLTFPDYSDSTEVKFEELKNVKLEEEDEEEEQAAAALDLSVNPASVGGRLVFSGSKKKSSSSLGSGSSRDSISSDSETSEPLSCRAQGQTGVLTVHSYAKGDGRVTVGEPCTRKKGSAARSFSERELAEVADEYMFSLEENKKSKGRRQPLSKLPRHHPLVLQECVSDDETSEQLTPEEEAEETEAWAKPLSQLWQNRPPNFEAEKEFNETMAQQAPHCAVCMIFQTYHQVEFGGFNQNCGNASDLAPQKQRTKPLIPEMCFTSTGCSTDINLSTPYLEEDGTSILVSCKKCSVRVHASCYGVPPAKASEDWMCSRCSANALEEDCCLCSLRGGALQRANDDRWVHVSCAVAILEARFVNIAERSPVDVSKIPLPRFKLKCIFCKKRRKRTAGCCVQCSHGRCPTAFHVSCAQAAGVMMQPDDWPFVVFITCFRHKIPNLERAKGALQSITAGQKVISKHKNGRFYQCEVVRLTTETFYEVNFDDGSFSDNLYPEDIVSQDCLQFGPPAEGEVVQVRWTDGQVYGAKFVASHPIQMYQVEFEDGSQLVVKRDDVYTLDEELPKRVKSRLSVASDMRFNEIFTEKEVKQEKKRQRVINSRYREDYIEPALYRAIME
# Active calls of the source: *; ? = inconclusive; nt = no result given; [ ] = dose if it differs, or a comment. Calls come from the whole dose curve; as a rule, active = well fitted curve in the direction sought with a large enough effect; inconclusive = small, poorly fitted or top-dose-only effect, or another doubt; inactive = no such curve, though single readings can be large; an effect the other way counts as inactive or inconclusive. Potency is the fitted concentration of half-maximal effect.
SMILES,G9a block,HP1b binding inh,L3MBTL1 inh,BAZ2B inh,GLS inh,JMJD2A Tudor inh
C#C[C@]1(O)CC[C@H]2[C@@H]3CCC4=CCCC[C@@H]4[C@H]3C(=C)C[C@@]21CC,5%[12.7 µM],nt,nt,nt,6%,nt
COc1ccc(N2CCN(c3nccs3)CC2)cc1,50µM*,-10%,nt,-38%,27%,?
C=CCNc1oc(/C=C/c2ccccc2)nc1C#N,-28%,22%,15%,-26%,17%,-12%
COc1ccccc1-n1c(-c2ccc(Cl)cc2)c[nH]c1=S,?,-8%,-21%,?,-25%,?
COc1cc(-c2csc(CCn3nc(C)cc3C)n2)cc(OC)c1OC,32µM*,-9%,nt,-35%,2%,-25%
Cc1nn(S(=O)(=O)c2ccccc2)c(C)c1S(=O)(=O)N1CCOCC1,79µM*,43%[57 µM],nt,-27%,0%,-27%
COc1cc(NC(=O)Cn2c(-c3ccccc3)cc(C(C)=O)c2C)cc(OC)c1,-7%[59 µM],23%,nt,-1%,-11%,-8%
CCc1ccccc1NC(=O)Nc1nnc(N2CCCC2)s1,-34%[59 µM],0%,nt,-7%,-23%,-11%
Cc1ccc(S(=O)(=O)c2nnn3c2nc(NC(C)c2ccccc2)c2sccc23)cc1 (stereo not given),3%[59 µM],48%,nt,-10%,-10%,-18%
CCCn1c(=O)n(-c2ccccc2)c(=O)c2sc3ccccc3c21,-31%[59 µM],22%,nt,-7%,-14%,-5%
CCOC(=O)CC(NC(=O)c1cc2cc(OC)ccc2oc1=O)c1ccc(OC)cc1 (stereo not given),-28%[59 µM],25%,nt,-5%,-13%,6%
O=C(Nc1ccc(-c2n[nH]c(=S)o2)cc1)c1ccccc1,32µM*,45%,nt,-13%,2%,?
CC(=O)c1ccc(N2CCN(S(=O)(=O)c3cccc4nsnc34)CC2)cc1,-31%,?,-11%,-25%,-13%,?
CCOC(=O)c1cc2c(C)n(-c3ccc(OCC)cc3)c(C)c2ccc1=O,nt,?,-8%,50µM*,4%,?
Nc1nc(SCn2nnc3ccccc3c2=O)n[nH]1,50µM*,19%,6%,-11%,8%,-10%
COC(=O)c1ccc(CN2CCc3ccccc32)cc1,nt,-19%,-3%,?,-20%,40µM*
COCCN(C(=O)CSc1nc2ccccc2s1)c1c(N)n(Cc2ccccc2)c(=O)[nH]c1=O,nt,-10%,nt,nt,7%,?
CC(C)N1C(=O)/C(=C/c2nc3ccccc3c(=O)n2-c2ccccc2)c2ccccc21,10µM*,25µM*,?,35µM*,-2%,20µM*
CCn1c(CCc2nc3ccccc3[nH]2)n[nH]c1=S,?,12%,nt,-15%,-13%,4µM*
CCC1CC=CC2C1C(=O)N(Cc1ccccc1)C2c1cc(C)ccc1F (stereo not given),nt,82%,nt,nt,nt,28%
Cc1ccc(Sc2ncccc2O)cc1,nt,25%,nt,nt,-5%,-5%
CCn1c(O)c(/C=C2\C=Nc3ccccc32)sc1=Nc1ccc(C)cc1,8%,10%,-1%,2%[57.1 µM],18%,-25%
CC(=O)c1ccc(NC(=O)C2CCN(S(=O)(=O)c3cccc4cccnc34)CC2)cc1,50µM*,31%,-16%,-4%,-1%,-23%
Cc1ccccc1C(=O)Nc1c(C)nc(Nc2ccccc2)nc1Nc1ccccc1,5%[59 µM],33%,nt,-1%,6%,-5%
COc1ccc(/C=N/n2c(-c3n[nH]c4c3CCC4)n[nH]c2=S)cc1OC,?,-16%,-16%,-30%,-16%,1.4µM*
SMILES,G9a block,HP1b binding inh,L3MBTL1 inh,BAZ2B inh,GLS inh,JMJD2A Tudor inh
O=C(Cn1c(=O)n(Cc2ccc(F)cc2)c(=O)c2sc3ccccc3c21)NCc1ccccc1Cl,-3%[59 µM],40%,nt,2%,4%,-8%
CCOC(=O)c1c(NC(=O)CSc2nnc(Cc3ccccc3)o2)sc(C(C)=O)c1C,2%[2.33 µM],10%,nt,-25%,1%,-9%
COc1ccc(NC(=O)Nc2ccc(Cc3ccncc3)cc2)c(OC)c1,?,?,-8%,50µM*,9%,?
c1ccc(N2CCN(Cc3ccc4c(c3)OCO4)CC2)nc1,nt,?,nt,nt,-6%,28µM*
CCc1ccc(C2c3c(n[nH]c3C)C(=O)N2c2ccc(C)cc2)cc1 (stereo not given),-34%[59 µM],7%,nt,nt,4%,-17%
O=C(/C(=C/O)N=Nc1ccc(Cl)cc1)c1ccncc1,17%[0.501 µM],-50%,-12%,32µM*,23%,?
CCn1cnc2c(=O)oc3ccc(S(=O)(=O)Nc4ccc(OC)cc4)cc3c21,-7%[59 µM],36%,nt,-8%,4%,-1%
CCOc1ccc(NC(C)c2cc(Cl)ccc2O)cc1 (stereo not given),40µM*,?,?,35µM*,13%,?
Cc1ccccc1CNC(=O)CN1C(=O)C2CCCCN2c2ccc(C(=O)N3CCCC3)cc21 (stereo not given),-1%[59 µM],13%[57 µM],nt,-6%,3%,-23%
Cc1ccc(S(=O)(=O)Nc2cc(S(=O)(=O)c3ccc(C)cc3)c(O)c3cccnc23)cc1,nt,nt,nt,nt,nt,-19%
Cc1ccccc1N1Cc2ccccc2C1,7.9µM*,52%,-8%,?,6%,-13%
COc1cc(CNc2ccc(O)cc2)cc(Br)c1OCc1ccccc1F,11µM*,?,?,?,26%,?
O=C1C=CC2=C3c4cc(O)c(O)cc4CC3(O)COC2=C1O (stereo not given),nt,?,nt,nt,?,3.2µM*
Cc1ccc(/C=N/NC(=O)c2cc(-c3ccncc3)nc3ccccc23)o1,45µM*,27%,nt,?,5%,-34%
CCC1N=C(SC)NC(C)=C1C(=O)c1ccccc1 (stereo not given),4µM*,-17%,nt,-23%,2%,-15%
CCN1CCN(C2=C(NS(=O)(=O)c3ccc(NC(C)=O)cc3)C(=O)c3ccccc3C2=O)CC1,?,30%,nt,?,-9%,7%
Cc1cccc(-n2c(=O)c3c(c4cc(C)ccc4n3C)n(CC(=O)Nc3ccc(C)c(C)c3)c2=O)c1,5%[59 µM],16%,nt,-4%,4%,-19%

# Screens from PubChem.
